Source: PubChem
OTUD3 inh: inhibitors of human OTUD3 deubiquitinase. Q5T2D3. purified OTUD3, Ub-rhodamine fluorescence, 2 h. inhibition, % at 25 µM. 0.7% of 47,000 active. AID 1645858
USP10 block: human USP10 deubiquitinase inhibition. inhibition, % at 20 µM. purified USP10, Ub-rhodamine fluorescence, 60 min. 1.1% of 47,000 active
USP8 inh: human USP8 deubiquitinase inhibition | P40818 | purified USP8, Ub-rhodamine cleavage fluorescence, 30 min | inhibition, % at 20 µM | 4.2% of 47,000 active
USP28 inh: inhibitors of human USP28 deubiquitinase; Q96RU2; purified USP28, Ub-rhodamine cleavage fluorescence, 30 min; inhibition, % at 25 µM; 3% of 47,000 active
USP30 inh: blocks human USP30 ubiquitin-rhodamine cleavage; purified USP30, Ub-rhodamine cleavage fluorescence; AID 1645860; inhibition, % at 25 µM; Q70CQ3; 5.3% of 47,000 active
USP17 inh: blocks human USP17 ubiquitin-rhodamine cleavage | A8MUK1 | purified USP17, Ub-rhodamine cleavage fluorescence, 3 h | inhibition, % at 50 µM | 6.5% of 47,000 active | AID 1645855
Numbers without * were called inactive; i = inactive; . = no result given. An excerpt weighted towards active compounds, which were near 13% of everything screened. Rule as the data show it: active = inhibition above about 30%; inactive = the rest.

SMILES	OTUD3 inh	USP10 block	USP8 inh	USP28 inh	USP30 inh	USP17 inh
Cc1ccc(Cn2nc(C)cc2C(=O)Nc2cccc(C(F)(F)F)c2)cc1	17.5	10.9	20.7	10.7	27.2	23.9
COc1ccc2[nH]c(=O)c(CN(C)C(=O)c3ccc([N+](=O)[O-])cc3)cc2c1	-3.5	5.1	25.6	3.2	-3.0	46.2*
Cc1ccc2nc(NC(=O)C3CC(=O)N(Cc4ccccc4)C3)sc2c1 (centres undefined)	-13.3	-1.7	31.2*	-4.3	-25.2	9.7
O=C(Nc1cccc(Cl)c1Oc1ccc(S(=O)(=O)N2CCOCC2)cc1)C(F)(F)F	3.0	1.8	11.2	8.0	-5.7	1.2
COc1ccc(-c2cc(N3CCC(NC(=O)c4ccccc4)C3)n[nH]2)cc1 (centres undefined)	0.7	7.3	-29.5	-8.5	0.4	55.9*
CCC(CO)Nc1ncnc2c1oc1nc(CC(C)C)c3c(c12)CCC3 (centres undefined)	4.5	0.0	5.0	-0.7	8.8	-15.3
O=C(COC(=O)c1ccc2ccccc2n1)Nc1ccc(Br)cc1	-162.6	-1.7	-16.3	-172.5	i	-168.4
COc1ccc(C(=O)Nc2ccc(C)c(N3CCCC3=O)c2)cc1	-10.3	-1.2	-6.0	-8.1	-9.5	-24.4
O=C1c2ccccc2S(=O)(=O)N1Cc1ccc2nsnc2c1	7.5	0.5	14.9	35.3*	22.8	4.4
CCOc1ccccc1-c1nc(-c2cn(Cc3ccc(F)cc3)nn2)no1	8.9	8.7	0.5	-1.3	58.2*	63.7*
O=C(c1ccc2c(c1)OCO2)N1CCc2c(nc(-c3ccccc3)[nH]c2=O)C1	6.2	2.4	6.6	3.4	-6.3	3.8
CCc1ccccc1NC(=O)c1cn(CC)c2nc(C)ccc2c1=O	-5.1	0.4	-3.9	-7.9	-24.9	-5.4
CC(=O)Nc1ccc(C(=O)NCc2ccc(Br)cc2)c(N2CCOCC2)c1	-3.9	3.1	0.4	-3.5	-16.6	-9.4
Cc1c(C)n(-c2ccc(Cl)cc2)c2ncn(CC(=O)N3CCOCC3)c(=O)c12	5.3	-1.8	3.3	-2.4	-6.1	4.2
CCCC(O)CCCCCCCc1cc(O)cc(O)c1C(=O)OC(CCC)CCCCCCCc1cc(O)cc(O)c1 (centres undefined)	19.0	76.2*	14.7	25.5	20.2	91.1*
COc1ccc(Cn2cccc(-c3nc(C4CC4)no3)c2=O)cc1F	3.3	0.4	7.8	30.8*	9.9	0.8
O=C(c1ccc2n[nH]nc2c1)N1CCN(c2ncccn2)CC1	5.1	0.5	3.8	11.4	3.1	-7.5
N#Cc1cc2c(nc1SCC(=O)NCc1ccccc1)CCCC2	16.0	2.9	-2.3	13.2	20.1	58.6*
O=C(NCCCS(=O)(=O)N1CCN(c2ncccn2)CC1)c1c(F)cccc1F	-5.4	3.8	-23.8	-7.0	-17.2	2.5
COc1ccc(CN(CC(=O)NC2CCCCC2)C(=O)CCC(=O)Nc2ccccn2)cc1	10.9	2.3	0.2	0.5	48.0*	3.9
Cc1ccc(NC(=O)Cc2nnc3c(-c4nc(C5CC5)no4)cccn23)c(C)c1	-13.2	8.0	64.6*	-7.8	3.8	5.1
CO[C@H]1/C=C/C=C\C=C\C[C@@H](OC(=O)[C@H](C)NC(=O)C2CCCCC2)[C@H](C)[C@@H](O)/C(C)=C\CCC2=CC(=O)C=C(NC(=O)C1)C2=O	1.2	-2.8	-10.3	3.8	-13.6	45.7*
CC(C)(C)c1cc(C(=O)N2C[C@@H]3OCC(=O)N(CCc4ccccc4)[C@H]3C2)n[nH]1	-3.8	-0.8	1.3	-0.1	30.9*	0.6
Cc1nc(-c2cccc(S(=O)(=O)Nc3cccc(C)c3C)c2)no1	9.9	4.0	4.3	7.9	5.3	7.5
CCOC(=O)c1ccc(NC(=O)Cc2sc(Nc3ccc(O)cc3)nc2O)cc1	-2.2	3.5	0.5	-3.2	-13.1	24.4
SMILES	OTUD3 inh	USP10 block	USP8 inh	USP28 inh	USP30 inh	USP17 inh
O=C(C(=O)N(Cc1ccccc1)Cc1ccccc1)c1cn(CC(=O)N2CCCCC2)c2ccccc12	0.0	1.0	1.8	.	.	14.9
CC1=Nc2cc(C(=O)NCc3ccccc3Cl)ccc2Sc2ccccc21	-0.9	-4.5	2.3	-2.0	-51.5	-11.8
O=C(Nc1cccc(C(=O)N2CCCC2C(=O)NCc2ccccc2)c1)c1cccc(F)c1 (centres undefined)	10.3	3.2	3.7	6.0	26.0	3.8
COC(=O)c1cc(O)cc(OC)c1C(=O)c1c(O)c(Cl)c(C)c(Cl)c1O	4.8	1.6	4.3	14.9	10.3	17.9
CC(=O)N1CCSc2ccc(S(=O)(=O)Nc3ccc(F)cc3C)cc21	-1.6	0.8	-8.0	-2.2	-1.0	-7.6
CC(C)c1ccc(C(C(=O)NC2CCCCC2)N(C(=O)c2cnccn2)c2cccc(F)c2)cc1 (centres undefined)	18.1	2.9	30.4*	15.6	65.5*	27.9
Cn1cc(NC(=O)Nc2cccc3ccccc23)c2ccccc21	-11.2	-11.5	88.6*	-0.1	-60.2	62.9*
CCOC(=O)c1noc2nc(C)nc(NCc3ccccc3OC)c12	8.9	-2.1	43.3*	12.7	10.7	21.0
O=C1NCCN(C(=O)CCn2ccccc2=O)CC1Cc1ccc(-c2ccccc2)cc1 (centres undefined)	-2.8	0.5	42.4*	6.1	6.3	17.6
CCN1C(=O)c2cccnc2Sc2cc(NC(=O)COc3ccccc3)ccc21	-9.5	-4.9	0.0	-0.1	-46.9	15.9
COc1cccc(NC(=O)c2cc(-c3ccccc3)n[nH]2)c1	-9.1	6.3	-15.6	22.8	-9.2	13.2
O=C(CC1CCCC1)N1CCCC(c2nn(CCOc3ccccc3)c3nccnc23)C1 (centres undefined)	12.8	5.4	12.4	18.1	23.2	14.8
CCOc1ccc(NC(=O)c2cnc(Nc3ccc(OC)cc3)c3ccccc23)cc1	25.4	2.8	6.8	-14.3	-11.8	8.0
CCOc1cc2[nH]c(=O)n(CC3CCC(C(=O)NCCc4c[nH]c5ccccc45)CC3)c(=O)c2cc1OCC (centres undefined)	-0.8	18.9	-10.0	-6.1	37.0*	22.6
N#Cc1ccc(-c2nc(-c3cn(Cc4cccc(F)c4)nn3)no2)cc1	8.1	17.5	6.2	0.0	-32.3	35.8*
Cc1nn(-c2ccc(Cl)cc2)c2[nH]c(=O)c(CNCC3CCCO3)cc12 (centres undefined)	-170.4	4.5	85.6*	-263.6	i	-90.3
COc1ccc(CCn2c(=O)[nH]c3cc(C(=O)NCc4ccco4)ccc3c2=O)cc1OC	-2.7	24.0	42.3*	-0.6	7.4	-10.8
N#Cc1ccccc1Cn1c(=O)n(Cc2ccco2)c(=O)c2ccccc21	19.7	13.3	7.6	37.9*	33.4*	53.7*
